Source: PubChem
PLK1 PBD block = blocks phosphopeptide binding to human PLK1 polo-box domain; AID 720504; Potency, µM, without a hit: max response, negative = inhibition, actives largely listed as inhibitors; Plk1 PBD binding of FITC phosphopeptide, fluorescence polarization; P53350; 360,000 compounds, 2.8% hits; note: series mostly up to about 57 µM; nearly all actives have a fitted effect of over 65% in size
Target sequence (P53350 whole entry, looked up, the tested form may be a part): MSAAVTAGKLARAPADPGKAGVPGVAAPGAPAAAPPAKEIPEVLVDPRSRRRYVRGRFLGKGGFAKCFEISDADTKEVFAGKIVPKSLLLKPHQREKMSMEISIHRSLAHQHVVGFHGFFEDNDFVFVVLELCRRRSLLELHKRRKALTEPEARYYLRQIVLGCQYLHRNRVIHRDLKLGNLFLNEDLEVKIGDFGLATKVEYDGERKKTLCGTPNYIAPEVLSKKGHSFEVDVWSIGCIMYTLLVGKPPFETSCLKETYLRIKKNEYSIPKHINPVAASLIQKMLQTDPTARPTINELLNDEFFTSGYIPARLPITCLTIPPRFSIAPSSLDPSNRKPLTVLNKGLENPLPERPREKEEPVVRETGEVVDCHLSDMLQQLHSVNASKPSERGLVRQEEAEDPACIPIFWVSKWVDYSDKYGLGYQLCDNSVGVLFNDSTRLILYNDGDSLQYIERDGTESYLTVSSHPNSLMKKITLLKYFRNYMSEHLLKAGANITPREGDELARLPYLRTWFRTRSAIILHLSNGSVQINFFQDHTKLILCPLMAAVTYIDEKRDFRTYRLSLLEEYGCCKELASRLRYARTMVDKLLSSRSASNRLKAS
VDR inh = inhibitors of human vitamin D receptor | 400,000 compounds, 0.93% hits | Potency, µM, inactives show max response, negative = inhibition, hits mostly inhibitors | P11473 | VDR-SRC2-3 peptide fluorescence polarization, 2 h | AID 504847
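Fluorescence polarization assay measuring small-molecule disruption of VDR binding to the coregulator peptide SRC2-3. Compounds were pin-transferred (23 nl) into the reagent mix and incubated 2 h at room temperature before reading.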
DT40 TDP1 CPT = DT40-hTDP1 cell growth loss with CPT. AID 686979. chicken DT40 Tdp1-/-;hTDP1 cells + 20 nM CPT, ATP luminescence, 48 h. Potency, µM (highest dose often 46.2 µM), without a hit: at the highest dose activity change, negative = growth inhibition, hits mostly inhibitors. 420,000 compounds, 12% hits; note: nearly all actives have a fitted effect of over 55% in size
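Chicken DT40 Tdp1-/- cells complemented with human TDP1, 400 cells/well, exposed to compounds plus 20 nM camptothecin for at least 48 h at 37 C; viability read as ATP content by CellTiter-Glo luminescence.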
GCN5L2 inh = blocks human GCN5L2 histone acetyltransferase. 390,000 compounds, 0.21% hits. Potency, µM (doses to about 58.9 µM), without a hit: at the highest dose activity change, negative = inhibition, actives largely listed as inhibitors. GCN5L2 HAT assay, ThioGlo1 CoA-SH fluorescence. Q92830
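qHTS, 1536-well. 20nM enzyme, pH 7.5 HEPES/EDTA/Tween-20 buffer; 15 min compound preinc., RT. Start: 75uM H3(1-25), 70uM AcCoA, 50uM ThioGlo1. Read Ex340/Em540 at t=0 (autofluorescence flag) and t=20 min.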
TDP1 block = TDP1 (human) enzyme inhibition | Q9NUW8 | recombinant TDP1, AlphaScreen DNA substrate cleavage | Potency, µM (top dose mostly 130 µM), without a hit: at the top dose activity change, negative = inhibition, hits mostly inhibitors | 350,000 compounds, 0.28% hits | AID 485290; note: nearly all actives have a fitted effect of over 40% in size
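Enzyme-compound mixtures sat 15 min at room temperature, followed by a 5 min reaction with 15 nM final substrate and 10 min with AlphaScreen beads. Recombinant human Tdp1 was used at 1 nM final.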
DT40 TDP1 no CPT = qHTS for Inhibitors of human tyrosyl-DNA phosphodiesterase 1 (TDP1): qHTS in cells in absence of CPT. DT40 Tdp1-/- hTDP1 cells, no CPT, ATP luminescence, 48 h. 420,000 compounds, 15% hits. AID 686978, 2013. Potency, µM (series often up to 46.2 µM), for inactives: at the top dose activity change, negative = growth inhibition, most hits filed as inhibitors; note: nearly all actives have a fitted effect of over 55% in size
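Readout: luminescence from CellTiter-Glo after 30 min in the dark at RT. Cells: DT40 Tdp1-/- with stable hTDP1, 400/well. Exposure: compounds alone, ≥48 hr, 37 °C.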
Active calls of the source: *; ? = inconclusive; . = not tested or not shown; [ ] = remark or other dose. Hits are enriched below; roughly 18% of the tested compounds scored in any of these assays. Calls come from the whole dose curve; as a rule, active = well fitted curve in the direction sought with a large enough effect; inconclusive = small, poorly fitted or top-dose-only effect, or another doubt; inactive = no such curve, though single readings can be large; an effect the other way counts as inactive or inconclusive. % is set by controls: 0 for no effect and ±100 for the full control effect; potency is the fitted concentration of half-maximal effect.

SMILES | PLK1 PBD block | VDR inh | DT40 TDP1 CPT | GCN5L2 inh | TDP1 block | DT40 TDP1 no CPT
COCCN1C=C2C(=O)C(C)(OC(=O)CCC(=O)OC)C(=O)C(Br)=C2C=C1c1ccc(OC)cc1 (centres undefined) | ? | 22.4µM* | -29.5% | . | -12.8%[21 µM] | -20.6%
Cc1nncn1-c1ccc(C(=O)Nc2cc(F)ccc2F)cc1 | . | 2.3% | 2.9% | -1.4% | -1.1% | -28.0%
COc1ccc(Br)cc1CNC(=O)CCC(=O)N1CCSc2ccccc21 | 1.0% | -8.0% | ? | -2.7% | 7.7% | 20.6µM*
CCOC(=O)CNC(=O)CSc1nc(C(C)C)nc2c1cnn2-c1ccccc1 | -0.5% | . | -22.0% | . | . | ?
Cc1ccc(/C=C/C(=O)Nc2nc3ccccc3[nH]2)cc1 | 6.6% | -3.6% | 13µM* | -7.9% | 0.0% | ?
CCN1C(=O)[C@@H]2[C@@H](c3ccc(-c4ccc(C(C)=O)cc4)c(OC)c3)N3CCC[C@@]3(C(=O)OC)[C@@H]2C1=O | -2.3% | -4.5% | ? | -8.9% | 1.1% | ?
Cc1ccc(S(=O)(=O)Nc2cc3c(cc2C)n(C)c(=O)c(=O)n3C)cc1 | . | 11.8% | -21.3% | -19.9% | 3.2% | ?
COc1cccc(-c2cc(C(=O)N3CC4(C)CC3CC(C)(C)C4)no2)c1 (centres undefined) | -5.1% | 4.7% | ? | -8.7% | 0.0% | 20.6µM*
O=C(CCC1CCN(C(=O)c2ccco2)CC1)NCc1ccc(F)cc1 | -6.9% | -15.6% | -6.0% | -15.0% | 3.2%[56.1 µM] | -1.7%
CC(=O)N(C)c1ccc(NC(=O)/C=C/c2ccccc2Cl)cc1 | -0.2% | -5.8% | ? | -7.0% | 2.9% | 13µM*
O=C(NC(c1ccccc1)c1cnccn1)C1CCN(CCOc2ccc(Cl)cc2Cl)CC1 (centres undefined) | -9.5% | . | 16.4µM* | . | . | 18.4µM*
OC(c1cc(F)cc(Cl)c1)c1ncc(-c2ccc(Cl)cc2)[nH]1 (centres undefined) | -2.0% | . | 18.4µM* | . | . | ?
CCCC(=O)Nc1nc(-c2ccc(OC)cc2)cs1 | -1.5% | 9.2% | ? | -7.0% | 0.0% | ?
CCN(CC)S(=O)(=O)c1ccc(-n2c(=O)c(C(C)C)c(C)n2C)cc1 | -3.4% | 12.2% | -20.2% | 8.6% | -10.3% | ?
CC(C)c1nc2ccccc2c2nnc(SCC(=O)NCc3ccco3)n12 | 29.9µM* | -18.5% | 16.4µM* | 0.7% | -2.1% | ?
Cc1nc(N2CCN(Cc3ccc4c(c3)OCO4)CC2)c2cc(-c3ccccc3)sc2n1 | 7.9% | 2.0% | 18.4µM* | -11.7% | 8.8% | 23.1µM*
O=C(CCn1ccc2cc(S(=O)(=O)N3CCCC3)ccc21)NCc1ccccc1Br | . | 2.8% | ? | -1.2% | -5.6% | ?
COC(=O)C1=C(C)N(Cc2ccccc2)C(=NCc2cccc(C(F)(F)F)c2)N[C@H]1c1cccc(C(F)(F)F)c1 | -14.0% | 4.8% | 3.26µM* | -23.7% | -0.1% | 3.66µM*
CC(C)NC(=O)COc1ncnc2sccc12 | -4.5% | -9.9% | -4.0% | 31.6µM* | 0.0% | -16.8%
CC(=O)OCC1OC(n2c(Br)nc3c(=O)[nH]c(N)nc32)C(OC(C)=O)C1OC(C)=O (centres undefined) | . | 0.0% | 11.4% | 2.7% | 11.7%[56.1 µM] | 22.2%
COC(CNC(=O)C1CCCN(S(=O)(=O)c2c(C)noc2/C=C/c2cccs2)C1)OC (centres undefined) | -6.6% | -10.3% | ? | -3.8% | 4.6% | -27.2%
CN(C(=O)CC1C(=O)NCCN1Cc1ccc(F)c(F)c1)C1CCOCC1 (centres undefined) | -14.8% | 0.9% | 0.4% | -3.6% | -2.5% | 3.8%
COc1ccccc1-c1cc(C(F)(F)F)nc(S(=O)(=O)CCCC(=O)Nc2ccccc2F)n1 | . | ? | 2.59µM* | -3.5% | 5.9% | 2.59µM*
Cc1ccc(N2C(=O)c3cccc4c(C(=O)O)ccc(c34)C2=O)cc1 | -3.9% | . | . | -15.6% | -2.3% | .
Cc1ccc2cc(CN(CC3CCCO3)C(=S)NCc3ccco3)c(=O)[nH]c2c1C (centres undefined) | 15µM* | -13.3% | ? | 3.7% | 4.6% | 13µM*
CCOC(=O)N/N=C\c1ccc([N+](=O)[O-])o1 | -12.6% | 28.9% | ? | -10.3% | -2.0% | 22.4µM*
